According to PubChem BioAssay (EPA / NIEHS):
Active and inactive are the calls of the source. How the source made its calls: active means hit-call score of the fitted dose curve at least 0.9, where 1 is the maximum; inactive means score below 0.9.

Columns and labels:
[1] = ATG_EGR_CIS: Attagene CIS-FACTORIAL HepG2 Assay for human Early Growth Response 1 (EGR1) (AID 2282938); conditions: HepG2 Attagene CIS-FACTORIAL EGR reporter mRNA; actives raise or lower the signal
Summary of the method: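 Activity is taken as induction or loss of reporter mRNA versus DMSO, fitted bidirectionally. Transcripts from cis-regulated reporter units in transiently transfected HepG2 were measured after 24 h by RT-PCR with capillary electrophoresis.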

[2] = ATG_M_19_CIS: Attagene CIS-FACTORIAL HepG2 Assay for M19 Transcription Factor (Internal Marker) (AID 2282939); conditions: HepG2 Attagene CIS-FACTORIAL M19 internal marker reporter; actives raise or lower the signal
Summary of the method: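 In this multiplexed cell assay, transiently transfected HepG2 reporter units report endogenous transcription-factor activity; after 24 hours of treatment, labelled reporter cDNA fragments are quantified by capillary electrophoresis and fitted bidirectionally against DMSO.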

[3] = ATG_Ets_CIS: Attagene CIS-FACTORIAL HepG2 Assay for human Erythroblast Transformation Specific (ETS) (AID 2282941); conditions: HepG2 ETS cis-reporter transcription, actives raise or lower the signal
Summary of the method: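 Multiplexed reporter transcript profiling: HepG2, 24 h treatment, total RNA to cDNA, PCR, 6-FAM labelling, HpaI cut, capillary electrophoresis. Gain- or loss-of-signal fitted against DMSO.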

[4] = target: Hepatocyte nuclear factor 3-beta (Homo sapiens) (UniProt Q9Y261); assay: ATG_FoxA2_CIS: Attagene CIS-FACTORIAL HepG2 Assay for human Forkhead box A2 (FOXA2) (AID 2282942); conditions: HepG2 cis-reporter transcription factor activity, 24 h; actives raise or lower the signal
Summary of the method: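 Reporter transcript induction is measured by fluorescence after capillary electrophoresis of RT-PCR products from HepG2 cells exposed 24 h. Cis-regulated reporter units report endogenous factor activity; curves fitted both directions against DMSO.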

[5] = ATG_FoxO_CIS: Attagene CIS-FACTORIAL HepG2 Assay for human Forkhead box O (FoxO) (AID 2282943); conditions: HepG2 Attagene cis-reporter, FoxO element, mRNA; actives raise or lower the signal
Summary of the method: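 Human hepatoma HepG2 cells carry transiently introduced reporter transcription units controlled by cis promoter elements. Chemical treatment lasted 24 h, and mRNA signal was compared with DMSO.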

[6] = ATG_GATA_CIS: Attagene CIS-FACTORIAL HepG2 Assay for human GATA Binding Protein (AID 2282944); conditions: HepG2 GATA cis-element reporter, Attagene multiplex mRNA; actives raise or lower the signal
Summary of the method: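 Measures endogenous transcription factor-driven reporter mRNA in HepG2 cells transiently carrying cis-regulated constructs. 24 h dosing; RNA via oligo(dT) reverse transcription, PCR, HpaI digestion, capillary electrophoresis; fitted relative to DMSO.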

[7] = ATG_GLI_CIS: Attagene CIS-FACTORIAL HepG2 Assay for human Zinc Finger Protein GLI1 (AID 2282945); conditions: HepG2, Attagene cis-factorial reporter mRNA, GLI element; actives raise or lower the signal
Summary of the method: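 Bidirectional curve fits relative to DMSO, using reporter mRNA levels from RT-PCR plus capillary electrophoresis. Cells were HepG2 transiently carrying cis-regulated reporter constructs, harvested 24 h after dosing.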

[8] = target: Bile acid receptor (Homo sapiens) (UniProt Q96RI1); assay: ATG_IR1_CIS: Attagene CIS-FACTORIAL HepG2 Assay for human Nuclear Receptor Subfamily 1 Group H Member 4 (NR1H4), IR1 submotif (AID 2282946); conditions: IR1 reporter transcription, actives raise or lower the signal
Summary of the method: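 HepG2 cells transiently transfected with multiplexed cis-element reporter units read endogenous transcription factor activity. After 24 h compound exposure, reporter mRNA was quantified by RT-PCR, fluorescent labelling, HpaI digestion and capillary electrophoresis; bidirectional fitting versus DMSO baseline.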

[9] = ATG_GRE_CIS: Attagene CIS-FACTORIAL HepG2 Assay for human Glucocorticoid Response Elements (GRE) (AID 2282947); conditions: HepG2 GRE cis-reporter, Attagene multiplex mRNA; actives raise or lower the signal
Summary of the method: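 Multiplexed cis-reporter mRNA induction, HepG2, 24 h post-dose. RT-PCR, FAM-labelled, HpaI-digested amplicons by CE. Bidirectional fit vs DMSO.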

Measured: AC50

Sequence of Hepatocyte nuclear factor 3-beta (Homo sapiens) (Q9Y261 whole entry, looked up): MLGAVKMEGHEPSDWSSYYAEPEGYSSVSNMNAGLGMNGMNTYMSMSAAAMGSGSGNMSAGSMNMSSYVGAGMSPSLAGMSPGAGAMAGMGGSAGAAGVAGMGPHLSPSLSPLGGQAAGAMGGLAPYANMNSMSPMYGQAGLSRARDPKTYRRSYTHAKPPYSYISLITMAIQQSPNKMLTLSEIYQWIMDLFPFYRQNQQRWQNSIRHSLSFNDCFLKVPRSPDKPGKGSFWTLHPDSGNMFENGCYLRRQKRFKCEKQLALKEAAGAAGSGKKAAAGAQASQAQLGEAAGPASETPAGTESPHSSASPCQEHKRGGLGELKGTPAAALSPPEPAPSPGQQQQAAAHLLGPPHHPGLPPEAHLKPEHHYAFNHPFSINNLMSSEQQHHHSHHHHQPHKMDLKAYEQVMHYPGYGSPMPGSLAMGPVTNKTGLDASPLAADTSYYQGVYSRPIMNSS
Sequence of Bile acid receptor (Homo sapiens) (Q96RI1 whole entry, looked up): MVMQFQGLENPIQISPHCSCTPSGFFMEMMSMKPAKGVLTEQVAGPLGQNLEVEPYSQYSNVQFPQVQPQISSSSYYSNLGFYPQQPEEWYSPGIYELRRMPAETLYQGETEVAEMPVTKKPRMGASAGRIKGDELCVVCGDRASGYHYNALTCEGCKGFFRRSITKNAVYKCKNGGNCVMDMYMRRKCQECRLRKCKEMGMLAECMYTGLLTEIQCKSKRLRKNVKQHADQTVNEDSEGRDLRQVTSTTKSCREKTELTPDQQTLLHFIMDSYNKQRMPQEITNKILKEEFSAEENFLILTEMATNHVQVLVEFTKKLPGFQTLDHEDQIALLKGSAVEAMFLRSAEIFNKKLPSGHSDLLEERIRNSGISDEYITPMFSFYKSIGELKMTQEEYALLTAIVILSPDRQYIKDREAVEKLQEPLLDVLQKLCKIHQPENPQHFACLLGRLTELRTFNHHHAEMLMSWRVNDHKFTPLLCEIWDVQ

CC(C)[C@H](C(=O)OC(C#N)c1cccc(Oc2ccccc2)c1)c1ccc(OC(F)F)cc1 (some centres undefined)
not listed: [9]
inactive: all other assays above

C=CCOC(N)=O
inactive: all assays above

COC(=O)Nc1cccc(OC(=O)Nc2cccc(C)c2)c1
not listed: [9]
inactive: all other assays above

CC1(C)[C@H](C(=O)O[C@H](C#N)c2cccc(Oc3ccccc3)c2)[C@@H]1/C=C(\Cl)C(F)(F)F
inactive: all assays above

Cc1cc(Cl)ccc1O
inactive: all assays above

N#CCCC(Br)(C#N)CBr (centres undefined)
active: [1] 45.3 µM | [7] 53.6 µM | [8] 53.9 µM
inactive: all other assays above

c1ccc2c(c1)Oc1ccccc1O2
not listed: [9]
inactive: all other assays above

Nc1ccc(N)cc1
not listed: [9]
inactive: all other assays above

C[As+](C)(C)CC(=O)[O-]
inactive: all assays above

C#C[C@]1(O)CC[C@H]2[C@@H]3CCC4=CC(=O)CC[C@]4(C)[C@H]3CC[C@@]21C
inactive: all assays above

Brc1ccc(Br)cc1
not listed: [3]
inactive: all other assays above

O=C(CCl)NCO
not listed: [3] | [8] | [9]
inactive: all other assays above

CCCCCCCCCCCCc1cccc(S(=O)(=O)O)c1
not listed: [8]
inactive: all other assays above

C[C@]12CC[C@@H](O)C[C@@H]1CC[C@@H]1[C@@H]2CC[C@]2(C)C(=O)CC[C@@H]12
not listed: [3] | [8]
inactive: all other assays above

Cc1cc(Cl)ccc1N
not listed: [8]
inactive: all other assays above

BrCC(Br)c1ccccc1 (centres undefined)
not listed: [6]
inactive: all other assays above

CC(C)O.CC(C)O.OCCN(CCO)CCO.OCCN(CCO)CCO.[Ti]
not listed: [3] | [8] | [9]
inactive: all other assays above

CCOc1cc(C=O)ccc1O
not listed: [8]
inactive: all other assays above

CCN(CC)C(=O)C(Cl)=C(C)OP(=O)(OC)OC
not listed: [3] | [8]
inactive: all other assays above

COc1nn(C(=O)NS(=O)(=O)c2ccccc2OC(F)(F)F)c(=O)n1C
not listed: [6]
inactive: all other assays above

CCC[CH2][Sn]([CH2]CCC)([CH2]CCC)[CH2]CCC
active: [1] 5.14 µM | [8] 0.378 µM
not listed: [6] | [9]
inactive: all other assays above

O=C(Cl)OCCOCCOC(=O)Cl
not listed: [3] | [8]
inactive: all other assays above

Oc1c(Cl)cc(Cl)cc1Cl
not listed: [6] | [8]
inactive: all other assays above

CCOC(=O)C(SP(=S)(OC)OC)c1ccccc1 (centres undefined)
not listed: [3]
inactive: all other assays above

Clc1cccc(Cl)c1
not listed: [6] | [8]
inactive: all other assays above

OCC(c1ccc(Cl)cc1)c1ccc(Cl)cc1
inactive: [4] | [5] | [9]
active: [1] 53.2 µM | [2] 48.5 µM | [7] 61.5 µM | [8] 49.9 µM

CCCCOC(C)=O
not listed: [6] | [9]
inactive: all other assays above

CC(C)[N+](=O)[O-]
not listed: [6] | [9]
inactive: all other assays above

CC[N+](CC)(CC)CC
not listed: [6] | [8]
inactive: all other assays above
